{"source": "PubChem BioAssay (NCATS)", "note": "Where “and” joins values, the source holds several entries; their conditions need not be identical. Identical values can stand only once. Inconclusive results are not listed.", "data": [{"test": "qHTS drug screen for cell cycle checkpoint inhibitors in PARPi-resistant BRCA-mutant ovarian cancer cell lines. (AID 1963452)", "conditions": "PEO1/OlaR viability, CellTiter-Glo luminescence, 96 h; measured here: PEO4 Z-AUC; stronger effect = lower value", "outline": "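PEO1, PEO4 and PEO1/OlaR ovarian cancer cells, 600 per well, exposed 96 h at 37C to a dilution series. Viability read by CellTiter-Glo luminescence, normalized to DMSO and empty wells; activity summarized as Z-AUC.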", "values": [{"molecule": "Cc1c(C)c2c(c(C)c1O)CCC(C)(COc1ccc(CC3SC(=O)NC3=O)cc1)O2", "note": "(configuration not stated)", "Z-AUC": 0.844}, {"molecule": "N[C@@H]1CONC1=O", "Z-AUC": 1.43}, {"molecule": "O=c1[nH]cnc2[nH]ncc12", "Z-AUC": -0.722}, {"molecule": "CC(C[N+](C)(C)C)OC(N)=O", "note": "(configuration not stated)", "Z-AUC": 1.64}, {"molecule": "O=C(C1CC1)N1CC[C@@H](Cn2c(-c3ccc(-c4ccc5occc5c4)cc3)nc3cnccc32)C1", "Z-AUC": 0.902}, {"molecule": "Cc1[nH]c(=O)c(C#N)cc1-c1ccncc1", "Z-AUC": -0.635}, {"molecule": "Cc1n[nH]c(C)c1Cc1sc2c(c1C(=O)N1C[C@H](O)CO1)c(=O)n(C)c(=O)n2CC(C)C", "Z-AUC": -0.228}, {"molecule": "CCN(CC)CCCC(C)Nc1nc(C)cc(Nc2ccc3nc(C)cc(N)c3c2)n1", "note": "(configuration not stated)", "Z-AUC": 0.29}, {"molecule": "CC[C@@H](C)[C@H](NC(=O)[C@H](CC1CCCCC1)NC(=O)c1ccno1)C(=O)N1CCC2(CCc3ccccc32)CC1", "Z-AUC": -0.471}, {"molecule": "Cc1cnc(NC(=O)C2=C(O)c3ccccc3S(=O)(=O)N2C)s1", "Z-AUC": "0.593 and 0.643 and 0.888"}, {"molecule": "C1COC(NC(C2CC2)C2CC2)=N1", "Z-AUC": -0.616}, {"molecule": "O=NN(CCCl)C(=O)NCCCl", "Z-AUC": 0.781}, {"molecule": "C#Cc1cccc(Nc2ncnc3cc(OCCOC)c(OCCOC)cc23)c1", "Z-AUC": -0.978}, {"molecule": "NS(=O)(=O)c1cc2c(cc1Cl)NC=NS2(=O)=O", "Z-AUC": 0.779}, {"molecule": "CC(c1cc2ccccc2s1)N(O)C(N)=O", "note": "(configuration not stated)", "Z-AUC": -0.638}, {"molecule": "COc1nc(-c2ccc3c(c2)OCO3)n(-c2ccc(NC(=O)CSc3ccccc3)cc2)n1", "Z-AUC": 1.19}, {"molecule": "NCCCC(N)(C(=O)O)C(F)F", "note": "(configuration not stated)", "Z-AUC": 1.05}, {"molecule": "CNC[C@H](O)c1cccc(O)c1", "Z-AUC": 0.496}, {"molecule": "NC(=O)C1CCCc2c1[nH]c1ccc(Cl)cc21", "note": "(configuration not stated)", "Z-AUC": -0.557}, {"molecule": "COc1ccc(CC2=NN3C([C@@H](CCc4ccccc4)[C@@H](C)O)=NC(C)C3C(=O)N2)cc1OC", "note": "(some centres not stated)", "Z-AUC": 0.704}, {"molecule": "NC(=O)c1ccc(I)c([N+](=O)[O-])c1", "Z-AUC": 1.61}, {"molecule": "Oc1cccc(-c2nc(N3CCOCC3)c3oc4ncccc4c3n2)c1", "Z-AUC": -0.797}, {"molecule": "CC(C)C[C@H](NC(=O)[C@@H](O)[C@H](N)Cc1ccccc1)C(=O)O", "Z-AUC": 0.252}, {"molecule": "CCCCNc1cc(C(=O)O)cc(S(N)(=O)=O)c1Oc1ccccc1", "Z-AUC": 0.519}, {"molecule": "O=C1CCc2cc(OCCCCc3nnnn3C3CCCCC3)ccc2N1", "Z-AUC": -0.778}, {"molecule": "NCCc1ccc(O)c(O)c1", "Z-AUC": 0.891}, {"molecule": "NC[C@H](O)c1ccc(O)c(O)c1", "Z-AUC": -0.505}, {"molecule": "CC(C)(C)OC(=O)CN(Cc1ccc(Cl)cc1)Cc1ccc([N+](=O)[O-])s1", "Z-AUC": 0.345}, {"molecule": "Nc1nc2c(ncn2COCCO)c(=O)[nH]1", "Z-AUC": -0.538}, {"molecule": "OCCn1cc(-c2cnc3nnn(Cc4ccc5ncccc5c4)c3n2)cn1", "Z-AUC": 0.506}, {"molecule": "CC(C)(C)NCC(O)c1ccc(O)c(CO)c1", "note": "(configuration not stated)", "Z-AUC": 0.881}, {"molecule": "CCc1ccc(CCOc2ccc(CC3SC(=O)NC3=O)cc2)nc1", "note": "(configuration not stated)", "Z-AUC": 0.973}, {"molecule": "O=C(O)[C@@H](c1ccc(OCc2ccc3ccccc3n2)cc1)C1CCCC1", "Z-AUC": 0.552}, {"molecule": "O=C(O)CCc1ccc(NCc2cccc(Oc3ccccc3)c2)cc1", "Z-AUC": 1.47}]}, {"test": "qHTS for identification of novel therapeutic agents for treatment of microphthalmiaassociated transcription factor (MiT) renal cell carcinoma (RCC) (AID 1963991)", "conditions": "TFE3-RCC UOK109 viability, CellTiter-Glo, 48 h; measured here: UOK109 Z-AUC; stronger effect = lower value", "outline": "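Curves over 11 concentrations were fitted to CellTiter-Glo luminescence, scaled between empty wells (0%) and DMSO (100%) viability. Cells were UOK109, UOK124 and UOK145 TFE3-fusion RCC lines at 500/well, exposed 48 hours at 37 C.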", "values": [{"molecule": "Cc1c(C)c2c(c(C)c1O)CCC(C)(COc1ccc(CC3SC(=O)NC3=O)cc1)O2", "note": "(configuration not stated)", "z-score": 0.729}, {"molecule": "N[C@@H]1CONC1=O", "z-score": 0.394}, {"molecule": "CC(C[N+](C)(C)C)OC(N)=O", "note": "(configuration not stated)", "z-score": 0.592}, {"molecule": "O=C(C1CC1)N1CC[C@@H](Cn2c(-c3ccc(-c4ccc5occc5c4)cc3)nc3cnccc32)C1", "z-score": 0.57}, {"molecule": "Cc1n[nH]c(C)c1Cc1sc2c(c1C(=O)N1C[C@H](O)CO1)c(=O)n(C)c(=O)n2CC(C)C", "z-score": 0.549}, {"molecule": "CCN(CC)CCCC(C)Nc1nc(C)cc(Nc2ccc3nc(C)cc(N)c3c2)n1", "note": "(configuration not stated)", "z-score": 0.273}, {"molecule": "CC[C@@H](C)[C@H](NC(=O)[C@H](CC1CCCCC1)NC(=O)c1ccno1)C(=O)N1CCC2(CCc3ccccc32)CC1", "z-score": 0.139}, {"molecule": "Cc1cnc(NC(=O)C2=C(O)c3ccccc3S(=O)(=O)N2C)s1", "z-score": 0.549}, {"molecule": "C1COC(NC(C2CC2)C2CC2)=N1", "z-score": 0.422}, {"molecule": "O=NN(CCCl)C(=O)NCCCl", "z-score": -0.0741}, {"molecule": "C#Cc1cccc(Nc2ncnc3cc(OCCOC)c(OCCOC)cc23)c1", "z-score": -2.56}, {"molecule": "CC(c1cc2ccccc2s1)N(O)C(N)=O", "note": "(configuration not stated)", "z-score": 0.403}, {"molecule": "COc1nc(-c2ccc3c(c2)OCO3)n(-c2ccc(NC(=O)CSc3ccccc3)cc2)n1", "z-score": 0.687}, {"molecule": "NC(=O)C1CCCc2c1[nH]c1ccc(Cl)cc21", "note": "(configuration not stated)", "z-score": 0.0433}, {"molecule": "COc1ccc(CC2=NN3C([C@@H](CCc4ccccc4)[C@@H](C)O)=NC(C)C3C(=O)N2)cc1OC", "note": "(some centres not stated)", "z-score": 1.24}, {"molecule": "NC(=O)c1ccc(I)c([N+](=O)[O-])c1", "z-score": 0.172}, {"molecule": "Oc1cccc(-c2nc(N3CCOCC3)c3oc4ncccc4c3n2)c1", "z-score": -1.31}, {"molecule": "CCCCNc1cc(C(=O)O)cc(S(N)(=O)=O)c1Oc1ccccc1", "z-score": 0.772}, {"molecule": "O=C1CCc2cc(OCCCCc3nnnn3C3CCCCC3)ccc2N1", "z-score": 0.489}, {"molecule": "NCCc1ccc(O)c(O)c1", "z-score": 0.759}, {"molecule": "NC[C@H](O)c1ccc(O)c(O)c1", "z-score": 0.441}, {"molecule": "CC(C)(C)OC(=O)CN(Cc1ccc(Cl)cc1)Cc1ccc([N+](=O)[O-])s1", "z-score": 0.406}, {"molecule": "Nc1nc2c(ncn2COCCO)c(=O)[nH]1", "z-score": 0.456}, {"molecule": "OCCn1cc(-c2cnc3nnn(Cc4ccc5ncccc5c4)c3n2)cn1", "z-score": 0.421}, {"molecule": "CC(C)(C)NCC(O)c1ccc(O)c(CO)c1", "note": "(configuration not stated)", "z-score": 0.712}, {"molecule": "CCc1ccc(CCOc2ccc(CC3SC(=O)NC3=O)cc2)nc1", "note": "(configuration not stated)", "z-score": 1.53}, {"molecule": "O=C(O)[C@@H](c1ccc(OCc2ccc3ccccc3n2)cc1)C1CCCC1", "z-score": 0.431}, {"molecule": "O=C(O)CCc1ccc(NCc2cccc(Oc3ccccc3)c2)cc1", "z-score": 0.226}]}]}
